Most compounds without a hit are left out; they make up all but 7% or so of the library.
BAZ2B inh: BAZ2B (human) inhibition. 360,000 compounds, 4.4% hits. Q9UIF8. AlphaScreen BAZ2B-H3K14Ac peptide displacement. Potency, µM (doses to about 114 µM), inactives show at the highest dose activity change, negative = inhibition, actives largely listed as inhibitors; further: potency means the concentration at half of the fitted maximal effect; on the % scale 0 is the no-effect control and ±100 the full control effect; nearly all actives have a fitted effect of over 60% in size
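Inhibition is scored as reduced AlphaScreen emission. The BAZ2B/b-H3(5-23)K14Ac complex (50 nM each) in PBS pH 7.4, 0.01% Tween-20 meets compound (up to 110 uM) for 30 min at RT before bead addition.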
KAT2A inh: blocks human GCN5L2 histone acetyltransferase | 390,000 compounds, 0.21% hits | GCN5L2 HAT assay, ThioGlo1 CoA-SH fluorescence | Q92830 | Potency, µM (titrated, usually from 58.9 µM), for the others: at the highest dose activity change, negative = inhibition, actives largely listed as inhibitors; further: potency means the concentration at half of the fitted maximal effect; on the % scale 0 is the no-effect control and ±100 the full control effect
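Free CoA generated was detected with ThioGlo1 (50uM) fluorescence at Ex340nm/Em540nm, read immediately and after 20 min at room temperature. Enzyme, 20 nM in HEPES pH 7.5 buffer, saw compounds 15 min before adding 75uM H3(1-25) peptide and 70uM acetyl-CoA.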
JMJD2A Tudor inh: blocks the human JMJD2A Tudor domain; O75164; AID 504339; 390,000 compounds, 4.4% hits; Potency, µM (series often up to 114 µM), for the others: at the top dose activity change, negative = inhibition, usual class: inhibitors; AlphaScreen JMJD2A-Tudor / H3K4me3 peptide binding; further: potency means the concentration at half of the fitted maximal effect; on the % scale 0 is the no-effect control and ±100 the full control effect; nearly all actives have a fitted effect of over 50% in size
HP1b binding inh: inhibitors of HP1-beta chromodomain binding to methylated histone tails | 390,000 compounds, 0.56% hits | AlphaScreen HP1-beta / biotin-H3K9me3 peptide binding | Potency, µM (titrated, usually from 114 µM), without a hit: top-dose activity change, negative = inhibition, hits mostly inhibitors | AID 540317; further: potency means the concentration at half of the fitted maximal effect; nearly all actives have a fitted effect of over 70% in size
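Compound inhibition of the preformed complex between 50 nM HP1-beta and 50 nM biotinylated H3K9me3 peptide was read by AlphaScreen. Buffer was PBS pH 7.4 with 0.01% Tween-20. Incubations ran 30 min at room temperature, with 10 ug/mL donor/acceptor beads.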
PLK1 PBD inh: blocks phosphopeptide binding to human PLK1 polo-box domain; P53350; Plk1 PBD binding of FITC phosphopeptide, fluorescence polarization; 360,000 compounds, 2.8% hits; Potency, µM, for the others: max response, negative = inhibition, most hits filed as inhibitors; further: potency means the concentration at half of the fitted maximal effect; series mostly up to about 57 µM; on the % scale 0 is the no-effect control and ±100 the full control effect; nearly all actives have a fitted effect of over 65% in size
Target sequence (P53350 whole entry, looked up, the tested form may be a part): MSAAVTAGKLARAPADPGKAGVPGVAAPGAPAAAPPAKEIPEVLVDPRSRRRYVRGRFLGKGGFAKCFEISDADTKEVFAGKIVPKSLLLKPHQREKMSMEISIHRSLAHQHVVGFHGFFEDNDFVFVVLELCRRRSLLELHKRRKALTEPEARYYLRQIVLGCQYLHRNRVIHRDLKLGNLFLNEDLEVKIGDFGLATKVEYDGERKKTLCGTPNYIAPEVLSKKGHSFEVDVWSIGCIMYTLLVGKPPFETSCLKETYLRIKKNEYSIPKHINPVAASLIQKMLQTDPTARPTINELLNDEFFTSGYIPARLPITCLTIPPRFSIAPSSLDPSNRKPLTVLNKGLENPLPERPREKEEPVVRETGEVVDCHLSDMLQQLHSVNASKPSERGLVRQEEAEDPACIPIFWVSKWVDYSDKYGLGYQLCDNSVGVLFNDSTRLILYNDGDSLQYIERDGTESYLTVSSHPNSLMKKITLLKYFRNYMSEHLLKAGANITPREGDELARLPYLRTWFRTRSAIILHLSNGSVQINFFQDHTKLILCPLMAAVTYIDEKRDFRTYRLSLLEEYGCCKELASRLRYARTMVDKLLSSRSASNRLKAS
PI5P4K alpha inh: PI5P4K alpha (human) kinase inhibition. PI5P4Kalpha enzyme, ADP-Glo luminescence, 60 min; active compounds read low. P48426. 330,000 compounds, 1.2% hits. AID 652105. max response, %; active means max response of -50% or lower; inconclusive means between -30% and -50%; inactive means -30% or higher; further: value at the top dose of about 77 µM; on the % scale 0 is the no-effect control and ±100 the full control effect
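Reactions run in 0.038 M HEPES pH 7.4, 0.28 mM EGTA, 0.1% CHAPS and 5% DMSO, with PI5P4Kalpha, substrate, compound and 5 microM ATP final, one hour at room temperature. Readout is ADP-Glo luminescence.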
Starred values were filed as active, the others as inactive; ? = inconclusive; nt = no result shown; [ ] = another dose, or the depositor's remark. Unless noted, the call rests on the fitted dose curve; in most records, active means well fitted curve in the direction sought with a large enough effect; inconclusive means small, poorly fitted or top-dose-only effect, or another doubt; inactive means no such curve, though single readings can be large; an effect the other way counts as inactive or inconclusive.

SMILES | BAZ2B inh | KAT2A inh | JMJD2A Tudor inh | HP1b binding inh | PLK1 PBD inh | PI5P4K alpha inh
CCOC(=O)C(NC(=O)Nc1ccc(Cl)cn1)(Oc1ccc(F)cc1)C(F)(F)F (stereo not drawn) | 3% | 1% | 9% | 30% | 9.5µM* | -2
N#Cc1cccc(N=Cc2c(O)ccc3ccccc23)c1 | -3% | -5% | 35µM* | -25% | -11% | 4
CC1CC(=O)NC(=O)N1Cc1ccccc1 (stereo not drawn) | nt | nt | 3% | 7%[57 µM] | 1% | -2
C/C(=N\NC(=S)Nc1ccccc1C)c1ccc(O)cc1 | ? | -12% | ? | ? | 11µM* | -25
CCCOc1ccc(C(=O)NNC(=S)NC(=O)c2ccccc2)cc1 | -25% | 2% | ? | 1% | -21% | 2
Cc1cc(C)c(/C([O-])=C(/C(=S)Nc2ccc(SC(F)F)cc2)[n+]2ccccc2)cc1C | 22µM* | -21% | ? | -22% | -29% | 5
Cc1ccc(S(=O)(=O)Nc2nnc(CC(C)(C)C)s2)cc1 | -21% | -1% | -21% | -5% | 27µM* | 1
CC(=O)c1ccc(-c2cnc3c(NC=O)cc(-c4ccc(S(C)(=O)=O)cc4)cn23)cc1 | nt | nt | nt | nt | -2% | ?
CCc1ccc2nc(N3C(=O)C(O)=C(C(=O)c4ccco4)C3c3cccs3)sc2c1 (stereo not drawn) | 50µM* | ? | ? | ? | 17µM* | -59*
CN(C)c1ccc(CNC(=O)c2ccc(NC(=O)N3CCCCc4ccccc43)cc2)cc1 | 28µM* | -5% | 35µM* | 9% | nt | nt
N#C/C(=C/c1ccc(O)c([N+](=O)[O-])c1)C(=O)Nc1ccccc1 | -29% | -14% | ? | ? | -12% | -61*
Cn1cnnc1SC/C(O)=C(\C#N)c1nc2ccccc2[nH]1 | 50µM* | -2% | 25µM* | 12% | ? | -19
CN(C)C(CNC(=O)c1cnc(Cl)c(Cl)c1)c1ccccc1 (stereo not drawn) | 56µM* | 4% | 20µM* | ? | -10% | 5
O=C(OCC(=O)c1c[nH]c2ccccc12)c1cccc([N+](=O)[O-])c1 | -8% | 1% | ? | 0% | -10% | 6
Cc1nc(S(=O)(=O)N2CCN(c3ccccc3F)CC2)cn1C | -10% | 1% | -15% | 23%[57 µM] | nt | nt
CCOC(=O)c1c(NC(=O)COC(=O)c2cnccn2)sc(C(=O)NC)c1C | -6% | 0% | -14% | 20% | -3% | 1
COc1cccc(C2C(C#N)=C(N)SC(c3ccccc3)C2[N+](=O)[O-])c1 (stereo not drawn) | 50µM* | -14% | ? | -13% | -7% | 1
COc1ccc(Cl)cc1NC(=O)CSc1nc2ccccc2nc1N1CCCCC1 | 5% | 2% | 38% | 98% | nt | nt
CCOc1ccccc1NC(=O)CCNS(=O)(=O)c1ccc(NC(C)=O)cc1 | 4% | -2% | 3% | 38% | 0% | -3
CCN(CC)C(=O)CSc1nc2ccsc2c(=O)n1CCCC(=O)NCCc1ccc(S(N)(=O)=O)cc1 | nt | -1% | ? | ? | 3.8µM* | -26
CCc1n[nH]c(=S)n1/N=C/c1cccc2ccccc12 | -18% | -4% | ? | 32% | -21% | 1
CCc1ccc(-n2c(=O)c3sc4ccccc4c3n(CC(=O)NCc3ccccc3)c2=O)cc1 | 2% | 0% | -15% | 34% | nt | nt
Cc1ccc(C)c(S(=O)(=O)c2nnn3c2nc(N2CCCCC2)c2sccc23)c1 | -13% | -12% | -8% | 39% | nt | nt
O=C(SCc1c(O)c2ccccc2oc1=O)c1ccccc1 | nt | nt | nt | nt | 13µM* | -27
CCCCOc1ccc(C(=O)Nc2ccc(C)cc2[N+](=O)[O-])cc1 | ? | 0% | ? | -24% | -4% | 2
SMILES | BAZ2B inh | KAT2A inh | JMJD2A Tudor inh | HP1b binding inh | PLK1 PBD inh | PI5P4K alpha inh
CCC1=NN2C(=N)/C(=C/c3ccc(OS(=O)(=O)c4ccccc4)c(OC)c3)C(=O)N=C2S1 | -10% | -10% | -34% | -23% | 19µM* | -26
Nc1ccc(S(=O)(=O)NC2=NCCCCC2)cc1N | nt | -9% | -10% | 9% | -17% | 8
COCc1c(C(=O)N2CCN(c3ncccn3)CC2)oc2ccccc12 | -7% | -5% | 4% | 52% | 1% | -3
O=Cc1sc(=O)n(Cc2cccc(C(=O)O)c2)c1Cl | 2% | -15% | -17% | 41%[57 µM] | 30µM* | -26
CC(=O)OC(C[N+]1(C)CCCCCC1)c1ccccc1 (stereo not drawn) | 2% | 2% | -6% | 23% | -3% | 4
Cc1nc(CN2CCN(S(=O)(=O)c3c(Cl)cc(Br)cc3Cl)CC2)cs1 | 79µM* | -16% | 35µM* | 0% | -3% | -2
CCc1ccc(-n2c(N3CCN(c4ccc(F)cc4)CC3)nc3ccccc3c2=O)cc1 | nt | -7% | -29% | -2% | nt | nt
O=C(Cn1ccn(-c2ccc(F)c(F)c2)c(=O)c1=O)NCc1ccccc1 | -2% | 2% | -11% | 23% | nt | nt
CCCCn1cc(S(=O)(=O)c2ccc(CC)cc2)c(=O)c2cc(F)c(N3CCOCC3)cc21 | -12% | -8% | -15% | 24% | nt | nt
CCC(C)[C@H]1CNCCN1CCc1cccc2ccccc12 (stereo partly drawn) | ? | -1% | 56µM* | 0% | -19% | -25
O=c1oc2ccccc2cc1-c1nc2c(s1)CCc1ccccc1-2 | 47% | -21% | 66%[57.1 µM] | 87%[57 µM] | 15µM* | 3
CC(=O)c1c(COC(=O)c2ccncc2)nc2ccccc2[n+]1[O-] | 40µM* | -15% | -2% | 10% | -2% | ?
CC1CCCN(CCC(=O)c2ccccc2)C1 (stereo not drawn) | nt | nt | 1% | 16%[57 µM] | 13µM* | -1
COc1cccc(-n2nnnc2SCC(=O)Nc2ccc(C(C)=O)cc2)c1 | 0% | -2% | ? | -13% | 24µM* | -9
CCOc1ccc(CCNC(=O)C2CCN(C(=O)N3CC(CC)Oc4ccccc43)CC2)cc1 (stereo not drawn) | ? | -19% | ? | -9% | nt | nt
COc1ccccc1-c1nnc(SC/C(O)=C(\C#N)c2nc3ccccc3[nH]2)n1C1CCCCC1 | -8% | -10% | 89µM* | ? | ? | ?
O=C(C1=C(O)C(=O)N(Cc2cccnc2)C1c1ccccn1)c1cccs1 (stereo not drawn) | ? | 1% | -9% | 33% | -9% | 5
CCC1CN(C(=O)Nc2ccc(C)cc2)c2cc(C)ccc2O1 (stereo not drawn) | -25% | -2% | -12% | 42% | -5% | 8
CSc1nc(-c2ccco2)nn1C(=O)c1ccc(C)cc1 | 8% | 0% | 20% | 62% | ? | 0
Nc1nc(=S)c2n[nH]nc2[nH]1 | nt | nt | 18µM* | 46% | nt | nt
COc1ccccc1C(=O)/C=C/c1ccc(N2CCCCC2)c([N+](=O)[O-])c1 | 6.3µM* | -25% | 8.9µM* | 32µM* | -14% | -6
CC1CC(=O)NN1C(=O)c1ccccc1 (stereo not drawn) | 79µM* | -3% | 28µM* | -17% | -12% | 2
